The record followed here is PubChem BioAssay (NCI).

Test [1] is described as follows: NCI Yeast Anticancer Drug Screen. Data for the rad50 strain (AID 155).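 Note: 0% = growth of vehicle-only cultures of the same strain.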 The settings on record: S. cerevisiae rad50 strain growth inhibition; at 50.0 µM; active compounds read high. In a few lines:
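DNA repair mutant yeast, compound exposure, growth read-out; inhibition is taken relative to vehicle.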

Test [2] in a line: NCI Yeast Anticancer Drug Screen. Data for the mec2-1 strain (AID 157). The settings on record: S. cerevisiae mec2-1 strain, at 50.0 µM, active compounds read high. A digest of the protocol: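 mec2-1 yeast strain, carrying an alteration in DNA damage repair or cell cycle control, was exposed to compounds; growth inhibition was measured relative to vehicle-treated controls.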
Test [3] can be described thus: NCI Yeast Anticancer Drug Screen. Data for the sgs1 mgt1 strain (AID 161).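 Note: 0% = growth of cultures given vehicle only.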 The settings on record: S. cerevisiae sgs1 mgt1 strain, at 50.0 µM, active compounds read high. In a few lines: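 This yeast growth screen uses a strain with defined DNA-repair lesions; compound-treated growth is compared with vehicle-treated growth.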
Test [4] is described as follows: NCI Yeast Anticancer Drug Screen. Data for the cln2 rad14 strain (AID 165).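 Note: 0% = growth equal to vehicle treated cultures.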 The settings on record: S. cerevisiae cln2 rad14 strain, at 50.0 µM, active compounds read high. A digest of the protocol: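 Yeast carrying cln2 and rad14 alterations (cell cycle control and DNA damage repair) were exposed to compounds. Growth inhibition was measured against vehicle-treated controls.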

Test [5] in a line: NCI Yeast Anticancer Drug Screen. Data for the bub3 strain (AID 167). The settings on record: S. cerevisiae bub3 mutant strain, at 50.0 µM, active compounds read high. A digest of the protocol: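 In this screen, a yeast mutant lacking normal mitotic checkpoint function is challenged with compound. Relative growth versus vehicle gives the inhibition value.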
Test [6] in a line: NCI Yeast Anticancer Drug Screen. Data for the mlh1 rad18 strain (AID 175). The settings on record: S. cerevisiae mlh1 rad18 strain growth inhibition; at 50.0 µM; active compounds read high. A digest of the protocol: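 Growth inhibition of the yeast strain was measured after compound exposure and expressed relative to vehicle-treated controls. The strain carries defined defects in DNA damage repair.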

This is part of a sample that, as a whole, favours compounds with a hit. Of some 79,000 tested, about 15% had one in any assay. A number with no mark means an inactive call. The source made the active and inactive calls. Cut-off read from the data, not from the text of the source: active = growth inhibition above about 70%; inactive = the rest.

As to `N#Cc1ccc(N)cc1`, the growth inhibition in test [1] was -2.9%; in test [2], -7.9%; in test [3], -37.5%; in test [4], -10.8%; in test [5], -18.4%; in test [6], -16.8%.
Consider `O=C(Cc1ccccc1)OC1CCCC1`, for which the growth inhibition in test [1] is 14.6%; in test [2], -4.6%; in test [3], -7.15%; in test [4] it was -39%; in test [5], -3.3%; in test [6] it was 19%.
With `Cc1ccc2[nH]c(=S)n(-c3ccc(Cl)cc3)c(=O)c2c1`, the growth inhibition in test [1] is 9.3%; in test [2], 25.5%; in test [3], 29.9%; in test [4], 18.8%; in test [5], 24%; in test [6], -2.05%.
As to `CC1(C)CC(N)C(=O)c2ccccc21` (stereo not drawn), the growth inhibition was 7.25% in test [1]; -20.6% in test [2]; -5.6% in test [3]; 14.2% in test [4]; -4.4% in test [5]; 29% in test [6].
`CC1=C(C)C(=O)C(C)=C(C)C1=O`: the growth inhibition in test [1] was 25.2%; in test [2] it was 8.7%; in test [3], -9.6%; in test [4] it was -10.7%; in test [5], 5.15%; in test [6] it was 13.2%.
Regarding `Cc1ccc(C(C)(C)C)c(OP(=S)(S)Oc2cc(C)ccc2C(C)(C)C)c1.[Pb]`, the growth inhibition in test [1] is 5.9%; in test [2] it was -1.85%; in test [3] it was -1.3%; in test [4] it was 9.7%; in test [5], -13.7%; in test [6] it was 7.3%.
For the compound `O=[N+]([O-])c1cc(/C=N\NC(=S)NC2CN3CCC2CC3)ccc1Cl` (stereo not drawn), the growth inhibition in test [1] is 22.5%; in test [2], -24.1%; in test [3] it was 1.85%; in test [4] it was 0.15%; in test [5], 4.8%; in test [6] it was 2.4%.
As for `O=C(Nc1cc(S(=O)(=O)F)ccc1Cl)Oc1ccc([N+](=O)[O-])cc1`, the growth inhibition in test [1] is 17.4%; in test [2], 53.2%; in test [3] it was 38.3%; in test [4], 11.3%; in test [5], 20.1%; in test [6], 32.5%.
Turning to `N#CC1C(=O)c2ccccc2C1=O`, the growth inhibition in test [1] was -1.4%; in test [2], 4.15%; in test [3], 1.6%; in test [4], -3.35%; in test [5], 12.8%; in test [6], -1.85%.
With `Cc1ccccc1-n1c(CCl)nc2ccc(Br)cc2c1=O`, the growth inhibition in test [1] is 18.4%; in test [2], 2.6%; in test [3], 12.6%; in test [4] it was 6.05%; in test [5], 1.35%; in test [6] it was 27.1%.
`CC(=O)C1(c2ccccc2)CCNCC1`: the growth inhibition in test [1] was -1%; in test [2] it was -13.1%; in test [3] it was 10.6%; in test [4] it was 11.9%; in test [5], -3.9%; in test [6] it was -3.35%.
In the case of `COc1ccc2nc3ccccc3nc2c1` (tested in a mixture with another compound), the growth inhibition was 30.2% in test [1]; 35.2% in test [2]; 27.2% in test [3]; 19.6% in test [4]; 24.1% in test [5]; 30.8% in test [6].
`COc1ccc2nc3cc(Cl)ccc3c(NCCCSCCCl)c2n1`: the growth inhibition was 95.4% (active) in test [1]; 80% (active) in test [2]; 94.3% (active) in test [3]; 78.4% (active) in test [4]; 71.3% (active) in test [5]; 92.2% (active) in test [6].
On to `O=c1cc(O)c1=O`, for which the growth inhibition in test [1] is 23.2%; in test [2], 18%; in test [3] it was -6.05%; in test [4], 14.9%; in test [5] it was 16.8%; in test [6], 31.9%.
As for `C/C=C/CC1(c2ccccc2)C(=O)NC(=S)NC1=O`, the growth inhibition is 10.2% in test [1]; -15% in test [2]; 6.3% in test [3]; -42.3% in test [4]; -6% in test [5]; 5.9% in test [6].
Consider `CC(Cl)(Cl)[N+](=O)[O-]`, for which the growth inhibition is 33.7% in test [1]; -22.5% in test [2]; -8.05% in test [3]; -60.1% in test [4]; -10.2% in test [5]; 21.1% in test [6].
`[CH3][Sn]([CH3])([Cl])[S]CCN`: the growth inhibition was 29.6% in test [1]; 32.5% in test [2]; -5.55% in test [3]; 1.25% in test [4]; -15.4% in test [5]; 18.6% in test [6].
For `O=NNc1nc2ccccc2[nH]1`, the growth inhibition was 6.5% in test [1]; -0.65% in test [2]; 2.05% in test [3]; -24.6% in test [4]; -6.95% in test [5]; 8.85% in test [6].
